Assay outcomes: PubChem, several laboratories
BaF3 tox: counter-screen for JAK2V617F inhibitors: parental Ba/F3 viability inhibitors. CellTiter-Glo ATP luminescence. inhibition, % at 5.6 µM. 220,000 tested, 1.1% active;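 active means inhibition above a per-campaign cutoff, the mean inhibition of all tested compounds plus 3 SD, cut at about 27% in these data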;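 further: 0% = DMSO wells and 100% = JAK Inhibitor I control wells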
aSyn 5UTR inh: 5' untranslated region of α-synuclein, MLPCN primary screen; alpha-synuclein 5'UTR reporter, inhibitor activity; inhibition, % (tested at 7.5 µM); 300,000 tested, 0.82% active; AID 1813; in the data active means inhibition above about 60%;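 further: H4 neuroglioblastoma cells stably carrying SNCA 5'UTR luciferase fusion; 0% = DMSO wells and 100% = positive control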
APP transl inh: APP translation inhibition | SH-SY5Y APP 5'UTR-luciferase reporter, luminescence | inhibition, % at 2 µM | 190,000 tested, 0.82% active | AID 1285;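 active means inhibition above a set limit, derived from the sample mean plus 3 SD, cut at about 45% in these data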
KLF5 inhibitor: kruppel-like factor 5 inhibition. DLD-1 KLF5 promoter-luciferase reporter, luminescence. 290,000 tested, 0.23% active. inhibition, % at 5 µM;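 active means inhibition above a per-plate limit of that plate's mean compound inhibition plus 3 SD, cut at about 60% in these data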;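 further: 0% = DMSO wells and 100% = LY294002 at 200 µM; higher means less KLF5 promoter-driven luciferase light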
Ba/F3 V617F tox: lowers viability of Ba/F3 cells expressing EpoR and JAK2V617F. ATP luminescence. inhibition, % at 5.6 µM. 220,000 tested, 1.1% active;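 active means inhibition above the campaign mean plus 3 SD over all tested compounds, cut at about 24% in these data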;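 further: cytokine-independent growth of Ba/F3 cells driven by EpoR plus mutant JAK2; 0% = DMSO-treated cells and 100% = JAK inhibitor I control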
IEC-6 cytotox: kills IEC-6 intestinal cells in KLF5 counter-screen; AID 1825; inhibition, % at 5 µM; IEC-6 cytotoxicity, luminescence viability; 290,000 tested, 0.78% active; in the data active means inhibition above about 22%;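 further: 0% = plate median of test compound wells and 100% = cytotoxic reference compound wells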
The depositor's hits bear a star; · = no result given. Sampled rows, rich in hits. Any-hit rate of the full collection: about 2.2%.

SMILES	BaF3 tox	aSyn 5UTR inh	APP transl inh	KLF5 inhibitor	Ba/F3 V617F tox	IEC-6 cytotox
O=C(c1cccs1)N1CCC(c2nc3c(nnn3Cc3c(Cl)cccc3Cl)c(=O)[nH]2)CC1	·	33	·	2	·	2
Cc1cccc(Nc2ccc([N+](=O)[O-])cn2)c1	·	-87	·	-114	·	3
Cc1ccccc1NC(=O)COC(=O)CCc1ccccc1	8	11	12	14	2	0
O=C(N/N=C/c1cccs1)c1cc(C2CC2)nc2ccccc12	8	2	15	22	2	5
CCCCCc1ccc(-c2ccc(/C=C/C(=O)O)cc2)nc1	7	79*	21	12	5	9
CN(C)Cc1ccccc1Sc1ccc2c(c1)CCCC2	·	104*	·	·	·	·
Cc1cc(C)c(NC(=O)c2ccc3c(c2)CCN3S(C)(=O)=O)c(C)c1	·	-11	·	-10	·	2
Cc1ccc(C)c(SCC(=O)NCC(c2ccco2)N2CCCCC2)c1 (configuration not stated)	·	-4	·	·	·	·
C#CCN(Cc1ccco1)C(=O)c1ccc(OC2CCN(Cc3ccccn3)CC2)cc1	·	-12	·	-29	·	-2
CCOc1ccc(S(=O)(=O)n2cnc3cc(C)c(C)cc32)cc1	50*	0	3	-26	40*	8
O=C(Nc1ccc(S(=O)(=O)Nc2ncccn2)cc1)c1ccccc1Br	·	2	·	-33	·	-3
CCCC(=O)NC(c1ccco1)c1cc(Cl)c2cccnc2c1O (configuration not stated)	4	40	4	-17	7	5
N=c1ccn(Cc2ccc(F)cc2)cc1	61*	4	·	-7	70*	-4
COc1cc2c3nc4n(c(=O)c3n(CC(=O)NCC3CCCO3)c2cc1OC)CCS4 (configuration not stated)	·	11	·	-20	·	-10
COc1ccccc1N1CCN(C(=O)c2c(-c3c(F)cccc3Cl)noc2C)CC1	·	13	·	-9	·	-2
CN1/C(=C\C(=O)c2cccnc2)C(C)(C)c2ccccc21	7	-7	-34	20	-1	0
N=c1sc2ccccc2n1-c1ccccc1	10	27	0	-15	3	1
CCCc1n(CC(O)COCc2ccccc2)c2ccccc2[n+]1C (configuration not stated)	34*	11	5	9	18	-5
O=C(O)c1cccc(COc2ccc(CO)cc2Cl)c1	·	105*	·	·	·	·
Fc1ccc(-n2cc(-c3ccccc3)[n+]3c2SCC3)cc1	79*	-10	-4	-12	49*	-5
COc1cccc(/C=C2\SC(=S)N(CCC(=O)NC3C=CS(=O)(=O)C3)C2=O)c1 (configuration not stated)	·	-29	·	-32	·	-2
O=S(=O)(Cc1ccccc1)Oc1ccccc1	·	-49	·	-50	·	2
O=C(c1cc(-c2ccccc2)n[nH]1)N1CCc2c([nH]c3ccccc23)C1c1ccccn1 (configuration not stated)	7	-26	10	-19	0	7
Cc1onc(-c2ccccc2Cl)c1C(=O)N1CCN(C=O)CC1	·	8	·	-13	·	-1
COc1ccc(-n2c(CCC(=O)O)ccc2-c2ccccc2)cc1	29*	-8	-5	-34	18	-8
SMILES	BaF3 tox	aSyn 5UTR inh	APP transl inh	KLF5 inhibitor	Ba/F3 V617F tox	IEC-6 cytotox
OCc1ccc(O)c2ncccc12	32*	66*	36	-7	67*	-6
Cc1ccc(C(=O)c2cc([N+](=O)[O-])ccc2N2CCOCC2)cc1	5	92*	93*	10	5	2
C#CC(=O)N(c1ccc(OC)cc1OC)C(C(=O)NC1CCCC1)c1cccs1 (configuration not stated)	27*	92*	15	7	101*	102*
C/C(=N\NC(=O)C1CCCN(S(=O)(=O)c2ccccc2)C1)c1ccccn1 (configuration not stated)	1	67*	46*	-32	0	-4
CCc1cc(=O)oc2cc3occ(-c4ccc(OC)c(F)c4)c3cc12	8	-42	91*	-32	2	6
CC(=O)N1CCN(c2nc3ccc([N+](=O)[O-])cc3s2)CC1	·	-29	·	-41	·	3
c1ccc(Nc2ncnc3sccc23)cc1	·	-17	·	-25	·	10
Cc1cc(NC(=O)COC(=O)c2ccc(S(=O)(=O)N3CCCc4ccccc43)cc2)no1	49*	46	92*	63*	63*	2
CCOC(=O)c1c2c(n(C)c1C)C(=O)C(=O)c1ccc(Br)cc1-2	-2	110*	-5	-13	-3	4
CCc1ccc(NC(=O)N2CCN(C(=O)C3CCCO3)CC2)cc1 (configuration not stated)	·	12	·	0	·	3
O=C(N/N=C/c1ccc(O)c2ncccc12)c1cccc(Br)c1	52*	67*	63*	5	92*	20
Cc1cc(Br)ccc1OCC(=O)NNC(=O)c1ccc(NC(=O)C2CC2)cc1	3	-22	45*	5	-2	0
C=C1/C(=C\C=C2/CCC[C@]3(C)[C@@H]([C@H](C)CCCC(C)(C)O)CC[C@@H]23)C[C@@H](O)C[C@@H]1O	3	0	·	-35	45*	2
O=C(c1cc(COc2ccc3ncccc3c2)on1)N1CCCC1	·	-41	·	2	·	8
CC(=O)N1CCN(c2ccccc2NC(=O)c2ccc(C#N)cc2F)CC1	90*	-23	3	-2	1	2
Cc1cc(C[n+]2ccsc2N)c2ncccc2c1	-13	0	·	-6	1	6
O=C(N/N=C/c1ccc([N+](=O)[O-])o1)c1cc(-c2ccncc2)nc2ccccc12	4	-67	0	-1	-1	-5
CC(=O)Nc1ccc(S(=O)(=O)NC2=C(N3CCN(C)CC3)C(=O)c3ccccc3C2=O)cc1	·	71*	·	-22	·	5
COc1cc(C(=O)NCCCCc2ccccc2)cc(OC)c1OC	·	-5	·	-19	·	4
O=C(NCc1ccccn1)C(=O)NCc1ccccn1	54*	-16	9	-24	-3	-1
CC1=CC(C)(C)N(C(=O)CCl)c2cc(C)ccc21	9	-9	-13	2	3	-3
COc1cc(/C=C/[N+](=O)[O-])ccc1OC(=O)/C=C/c1ccc(F)cc1	·	-72	·	-26	·	-14
Cc1ccc(-c2cn(-c3ccc(OC(F)F)cc3)c3[n+]2CCCCC3)cc1	73*	-6	·	-7	78*	16
Cc1cc(C)c2nc(NCCCNC(=S)NCCCN(C)C)c(C#N)cc2c1	6	96*	-11	-24	1	-2
Cc1ccc(-c2cnc(-c3ccncc3)o2)cc1	7	-157	-67	-57	3	-12
COc1ccc(CCNC(=O)CN(Cc2ccc(Cl)cc2)S(C)(=O)=O)cc1	·	7	·	-27	·	4
Oc1ccccc1/C=N/Nc1ccccc1	4	-133	-38	-6	0	1
O=C1CC(c2cc(F)ccc2F)c2cc3c(cc2N1)CCC3 (configuration not stated)	2	25	84*	-21	3	17
